# Screening data from PubChem.
# p53 reactivator – restores transcriptional activity of mutant p53 | AID 504706 | H1299 p53-A138V BP100-luciferase reporter, luminescence, 24 h | hit rate 0.063% among 320,000 | Potency, µM (titrated, usually from 92.2 µM), inactives show at the highest dose activity change, positive = activation, most hits filed as activators; note: potency is the fitted concentration of half-maximal effect; % of control where 0% means no effect; nearly all actives have a fitted effect of over 45% in size
#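 H1299 (p53-null), stable ts p53-A138V + BP100-Luc; 1000 cells/well, Opti-MEM/10% FBS; cpd 4 pt, 1:5; 24 h, 37 deg C, 5% CO2; detection reagent 10 min RT; luminescence.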
# Six1-Eya2 blk – Six1/Eya2 interaction inhibition | AID 651725 | hit rate 0.56% among 360,000 | Q15475+O00167 | AlphaScreen GST-Six1/His-Eya2 binding, biochemical; hits give low values | activity change, % (concentration not given with the values); in the data active = activity change below about -65%; inconclusive = mostly about -30% to -63%; note: % is set by controls: 0 for no effect and ±100 for the full control effect
#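 AlphaScreen with GST-Six1 and His-Eya2 (5X mix: 250 nM and 500 nM), glutathione donor and nickel acceptor beads; buffer 50 mM Tris pH 8.0, 300 mM NaCl, 1 mM TCEP; 1 h at 37 C in the dark.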
# CtBP-E1A blk – CtBP/E1A binding inhibition | AlphaScreen GST-E1A/His-CtBP binding, 1536-well; hits give low values | activity change, % (no concentration beside the values) | hit rate 0.49% among 340,000 | AID 651724; in the data active = activity change below about -65%; inconclusive = mostly about -30% to -63%; note: % is set by controls: 0 for no effect and ±100 for the full control effect
#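 GST-E1A and His-tagged CtBP (125 nM each as 5X stock) were preincubated with pin-transferred compound for 2 h at 37 °C in the dark, then glutathione donor and nickel acceptor beads were added for 1 h before AlphaScreen reading.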
# Gal4-VP16 FLuc – Gal4-VP16 reporter inhibition counter-screen. Drosophila S2 Gal4-VP16 UAS-luciferase, luminescence, 20 h. Potency, µM (doses to about 53.6 µM), for the others: at the top dose activity, negative = inhibition, usual class: inhibitors. AID 2546. hit rate 3.5% among 310,000;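 note: Gal4-VP16 expression switched on by copper sulfate through the metallothionein promoter; potency is the fitted concentration of half-maximal effect; % is set by controls: 0 for no effect and ±100 for the full control effect; nearly all actives have a fitted effect of over 50% in size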
# RORgamma inh – ROR gamma (mouse) transcription inhibition; hit rate 5.4% among 310,000; Potency, µM (doses to about 53.6 µM), inactives show top-dose activity change, negative = inhibition, most hits filed as inhibitors; Drosophila S2 Gal4-RORgamma UAS-luciferase reporter, 20 h; AID 2551; note: potency is the fitted concentration of half-maximal effect; % is set by controls: 0 for no effect and ±100 for the full control effect; nearly all actives have a fitted effect of over 60% in size
# Target sequence (P51450 whole entry, looked up, the tested form may be a part): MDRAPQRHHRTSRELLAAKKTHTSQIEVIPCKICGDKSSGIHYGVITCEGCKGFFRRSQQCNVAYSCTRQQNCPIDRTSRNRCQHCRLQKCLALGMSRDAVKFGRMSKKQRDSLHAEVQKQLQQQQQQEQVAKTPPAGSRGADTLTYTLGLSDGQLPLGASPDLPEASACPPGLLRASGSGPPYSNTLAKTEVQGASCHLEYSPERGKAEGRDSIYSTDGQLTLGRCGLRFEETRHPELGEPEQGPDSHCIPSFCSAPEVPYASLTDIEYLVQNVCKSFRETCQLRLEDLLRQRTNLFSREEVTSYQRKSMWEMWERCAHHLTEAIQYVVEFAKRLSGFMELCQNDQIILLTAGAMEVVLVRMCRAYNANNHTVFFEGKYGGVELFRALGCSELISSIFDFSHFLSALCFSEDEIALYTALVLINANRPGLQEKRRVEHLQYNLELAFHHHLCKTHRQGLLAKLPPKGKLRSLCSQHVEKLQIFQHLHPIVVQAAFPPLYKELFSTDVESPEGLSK
#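 Luminescence from a UAS-regulated Photinus luciferase reporter in stably transfected Drosophila Schneider cells is measured; decreased signal marks ROR gamma inhibition. Fusion expression is induced by 700 uM copper sulfate for 20 hr.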
# * = called active by the depositor; ? = inconclusive; · = not tested or not shown; [ ] = dose if it differs, or a comment. Compounds with a hit are over-represented: about 5.4% of the library has one in this group of screens. Unless noted, calls come from the whole dose curve; as a rule, active = well fitted curve in the direction sought with a large enough effect; inconclusive = small, poorly fitted or top-dose-only effect, or another doubt; inactive = no such curve, though single readings can be large; an effect the other way counts as inactive or inconclusive.
SMILES,p53 reactivator,Six1-Eya2 blk,CtBP-E1A blk,Gal4-VP16 FLuc,RORgamma inh
Cc1ccccc1-c1noc(N)c1C#N,?,1,5,?,5.6µM*
[O-]/C(=C(\C(=S)Nc1ccc(Cl)cc1)[n+]1ccccc1)c1ccc(OC(F)F)cc1,9%,-8,-2,-2%,5µM*
S=c1nc(C2CC2)n(-c2ccccc2)[nH]1,2%,9,2,?,7.9µM*
CN(C)Cc1ccccc1-c1nccc(N(C)Cc2ccco2)n1,·,·,·,-6%,23%
C=CCNC(=S)NNC(=O)C(CCC(C)C)CC(C)(C)O (stereo unspecified),-1%,-1,4,?,14µM*
CCN(CC)CCn1c(=S)[nH]c2ccccc2c1=O,2%,0,-10,6%,-35%
C=CCn1c(COc2ccc(Cl)cc2)nnc1SCC(=O)N/N=C/c1cccc(O)c1,2%,-11,-6,-11%,22%
CC(=O)c1cccc(NC(=O)N2C3CCCC2CC(NC(=O)C2CC2)C3)c1 (stereo unspecified),0%,-3,2,0%,-19%
Cc1cccc(C(=O)NCC(=O)NNC(=O)c2ccccc2O)c1,8%,-6,0,·,·
CC(=O)Nc1ccc(NC(=O)CSc2nnc(-c3cccnc3)o2)cc1,3%,-7,-3,·,·
COc1ccc(NC(=O)N(C)C[C@H]2OCCCC[C@@H](C)Oc3ccc(NC(=O)c4ccccc4)cc3C(=O)N([C@H](C)CO)C[C@@H]2C)cc1,·,-10,-7,·,·
CC(NC(=S)NCCCN1CCOCC1)C12CC3CC(CC(C3)C1)C2 (stereo unspecified),8%,-3,-4,?,10µM*
COCCN1Cc2cccc(C(=O)Nc3cccc(OC)c3)c2C1=O,6%,1,-2,1%,-1%
Cc1ccnc(NC(=O)C2CC(=O)N(c3ccc4c(c3)OCCO4)C2)c1 (stereo unspecified),-26%,-12,-15,?,7.9µM*
COc1ccc(/C=C/C(=O)c2ccc(C)c([N+](=O)[O-])c2)cc1O,?,6,23,16µM*,-84%
CC(=O)c1cn(CCOc2cc(C)ccc2C)c2ccccc12,·,8,6,4µM*,?
CCc1nc(SCc2ccc(OCC(C)C)cc2)n[nH]1,·,6,9,16µM*,?
CCOc1ccc2[nH]c3nc(SCC(=O)NCC4CCCO4)nnc3c2c1 (stereo unspecified),3%,-90*,-86*,?,9%
Cc1ccc(NC(=S)NC2CCCC2)c(C)c1,·,-9,-2,6.3µM*,7.1µM*
CCOC(=O)c1sc(Nc2ccccc2Cl)nc1C,8%,14,7,4%,-8%
Nc1nc(-c2ccccn2)nc(N)c1Cc1ccccc1F,24%,-74*,-90*,1%,6.3µM*
O=C(N/N=C/c1cn(-c2cccs2)nc1-c1ccccc1)c1ccccc1Cl,?,-2,-14,7.9µM*,3.5µM*
CCOc1ccc2nc(NC(=O)c3ccco3)sc2c1,-5%,-2,-3,?,?
COc1ccc(N(C)C(=O)C2CCN(S(=O)(=O)c3cccc4nonc34)CC2)cc1,1%,4,-2,14%,39%
O=C(O)c1ccccc1-c1ccccc1C(=O)Nc1ccc2c(c1)[nH]c(=O)c1ccccc12,8%,-72*,-1,1%,-4%
SMILES,p53 reactivator,Six1-Eya2 blk,CtBP-E1A blk,Gal4-VP16 FLuc,RORgamma inh
O=C(COc1ccc(F)cc1)Nc1nccs1,?,0,2,-9%,10µM*
COCc1cc(=O)n2[nH]cc(-c3ccsc3)c2n1,0%,-7,5,?,16µM*
COc1ccccc1-c1coc2cc(OC(=O)/C=C/c3ccccc3)ccc2c1=O,-3%,-17,-68*,-12%,6%
CCCNC(=O)C1(C)CCN(CCOc2ccc(Cl)cc2)C1 (stereo unspecified),·,19,30,·,·
Cc1cc(O)ccc1N=Cc1c(C(F)(F)F)[nH][nH]c1=O,13%,-5,·,?,11µM*
COCc1nnc(NC(=O)c2ccc(S(=O)(=O)N3CCCc4ccccc43)cc2)o1,-1%,-2,-8,3.5µM*,0.63µM*
Cc1cccc(C)c1NC1=NC(=S)N(c2ccccc2)C12CCOC(C)(C)C2 (stereo unspecified),2%,7,-2,?,4µM*
O=C(N/N=C/c1cc([N+](=O)[O-])ccc1O)Nc1ccccc1,2%,-6,-3,22µM*,4.5µM*
COc1cc(C(=O)N2CCN(C(=O)c3cc(-c4ccccc4)n[nH]3)CC2)cc(OC)c1OC,-4%,-2,1,3%,-1%
Cc1ccc(-n2ncc3c2CCCC3NC(=O)c2ccoc2)cc1C (stereo unspecified),-24%,-5,-2,-19%,40%
O=C(OCc1nnc(-c2ccc(Cl)cc2)o1)c1ccc(O)cc1,7%,2,2,4%,17%
O=C(CN1CCCCC1)Nc1nnc(-c2ccc([N+](=O)[O-])cc2)s1,1%,-19,-8,-15%,10µM*
CC(C)N(C(=O)CSc1nc2ccccc2c(=O)[nH]1)C(C)C,1%,0,4,-3%,-9%
CCN(C(=O)CSc1nnc(SC(C)C)s1)C1CCS(=O)(=O)C1 (stereo unspecified),3%,0,·,·,·
Cc1ccc(Cl)c(OCCN2CCc3ccccc3C2)c1,22%,10,·,-12%,-5%
Cc1ccc(C(=O)N/N=C/c2cc(Br)ccc2O)cn1,·,-89*,-91*,1.1µM*,2.5µM*
CCN(C(=O)c1c(-c2ccccc2Cl)noc1C)C1CCCCC1,-4%,-5,-11,4%,-5%
Cc1ccc(NNC(=O)Nc2ccc(Cl)cc2)nn1,-3%,7,-3,8%,26%
COc1cc(OC)cc(-c2nnc3n2N=C(c2c(OC)cccc2OC)CS3)c1,·,·,·,26%,34%
COc1ccccc1C1CCCN1Cc1nc(-c2ccc(C)s2)oc1C (stereo unspecified),5%,-6,-4,-6%,?
CSc1nc(=NC(C)=O)ss1,?,-12,10,-19%,3.2µM*
O=S(=O)(Nc1cccc(-n2cnnn2)c1)c1ccccc1C(F)(F)F,-3%,1,0,-13%,1%
Oc1ccc(CN2CCN(c3ccccc3)CC2)c2cccnc12,-4%,-74*,-75*,1µM*,1.3µM*
COc1ccc(NCc2nc3ccccc3n2CCOc2ccccc2)cc1,?,?,-20,-15%,16µM*
COCCCNC(=O)CNC(=S)N(Cc1ccccc1)Cc1cccnc1,-1%,-4,6,10%,8%
Cc1ccc(C(=O)NCC(=O)OCCCOC(=O)CNC(=O)c2ccc(C)c(C)c2)cc1C,5%,1,-1,·,·
